Each structure is given as a SMILES string. Several values for one entry are separate records, joined by “and”; a condition that tells them apart may be missing. Identical values can stand only once. Inconclusive results are not listed. Activity calls are given as the source filed them. The call rests on the fitted dose curve; in most records, active means well fitted curve in the direction sought with a large enough effect; inconclusive means small, poorly fitted or top-dose-only effect, or another doubt; inactive means no such curve, though single readings can be large; an effect the other way counts as inactive or inconclusive.

Assay [1] in a line: P-glycoprotein substrates identified in KB-8-5-11 adenocarcinoma cell line, qHTS therapeutic library screen (AID 1346987). Further: nearly all actives have a fitted effect of over 65% in size. Further: potency means the concentration at half of the fitted maximal effect. An outline of the steps:
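Human cervical adenocarcinoma KB-8-5-11 cells, selected in colchicine to over-express P-gp and assayed without it, were exposed for 72 h to titrated compounds. An ATP-based luminescent viability signal gave AC50.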

The nature of assay [2]: NS1 protein of Zika virus - qHTS assay to identify small molecule inhibitors in human HEK 293 cells (AID 1347053). Further: nearly all actives have a fitted effect of over 55% in size. Further: potency means the concentration at half of the fitted maximal effect. The method, boiled down: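 In this cell-based screen, HEK 293 cultures received compound for one hour before Zika MR766 at MOI = 0.5. NS1 was quantified 24 hours later by TR-FRET, normalized to virus-free wells and infected wells.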
Background: qHTS replaces the single test concentration by a dilution series.

The nature of assay [3]: qHTS of pediatric cancer cell lines to identify multiple opportunities for drug repurposing: Primary screen for TC32 cells (AID 1347089). Further: nearly all actives have a fitted effect of over 60% in size. The method, boiled down:
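A viability screen of TC32 cells was run over 48 h, with primary MIPE doses spanning 0.78 nM–46 µM and NPC doses 0.59 nM–46 µM. ATP luminescence (CellTiter-Glo) served as the read-out.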

The nature of assay [4]: qHTS of pediatric cancer cell lines to identify multiple opportunities for drug repurposing: Primary screen for A673 cells (AID 1347092). Further: nearly all actives have a fitted effect of over 45% in size. Further: potency means the concentration at half of the fitted maximal effect. An outline of the steps: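 Titration-based qHTS on A673 cells: MIPE compounds spanned 11 points (0.78 nM to 46 µM final), NPC compounds 8 points (0.59 nM to 46 µM final). Viability after 48 h was measured by ATP luminescence.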
The nature of assay [5]: qHTS of pediatric cancer cell lines to identify multiple opportunities for drug repurposing: Primary screen for Saos-2 cells (AID 1347097). Further: nearly all actives have a fitted effect of over 40% in size. Further: potency means the concentration at half of the fitted maximal effect. An outline of the steps:
(§1)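 ATP-based luminescence (CellTiter-Glo) quantifies viability after a 48-hour exposure. Compounds are dosed across 8 or 11 final concentrations; DMSO and 2.3 µM bortezomib serve as controls.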

Assay [6] is described as follows: qHTS of pediatric cancer cell lines to identify multiple opportunities for drug repurposing: Primary screen for SK-N-SH cells (AID 1347098). Further: nearly all actives have a fitted effect of over 65% in size. Further: potency means the concentration at half of the fitted maximal effect. The method, boiled down: (§2)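 Cells (500-1,000/well) rested 5 h, then received compounds for 48 h; metabolically active cells were measured by CellTiter-Glo luminescence. Final concentrations spanned up to 46 µM (MIPE, 11-point) or 0.59 nM-46 µM (NPC, 8-point) in primary screens, 11-point in follow-ups.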

A short description of assay [7]: qHTS of pediatric cancer cell lines to identify multiple opportunities for drug repurposing: Primary screen for SJ-GBM2 cells (AID 1347091). Further: potency means the concentration at half of the fitted maximal effect. The method, boiled down:
(§3)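 Cell viability, CellTiter-Glo luminescence; 500-1,000 cells/well, 8- or 11-point titration, 48 h compound exposure at 37 degrees C, 5% CO2. Controls: DMSO neutral, bortezomib 2.3 µM final as positive.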

The nature of assay [8]: qHTS of pediatric cancer cell lines to identify multiple opportunities for drug repurposing: Primary screen for BT-37 cells (AID 1347094). Further: potency means the concentration at half of the fitted maximal effect. An outline of the steps: as §1
Assay [9] in a line: qHTS of pediatric cancer cell lines to identify multiple opportunities for drug repurposing: Primary screen for U-2 OS cells (AID 1347096). Further: nearly all actives have a fitted effect of over 50% in size. The method, boiled down:
as §2

A short description of assay [10]: qHTS of pediatric cancer cell lines to identify multiple opportunities for drug repurposing: Primary screen for SK-N-MC cells (AID 1347093). Further: potency means the concentration at half of the fitted maximal effect. The method, boiled down:
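Metabolically active cells were quantified by ATP-dependent luminescence (CellTiter-Glo, 15 min at room temperature) following 48 h treatment. Cells had been plated at 500-1,000 per well and settled for 5 h beforehand.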

The nature of assay [11]: qHTS of pediatric cancer cell lines to identify multiple opportunities for drug repurposing: Primary screen for NB-EBc1 cells (AID 1347095). Further: potency means the concentration at half of the fitted maximal effect. An outline of the steps:
as §1

A short description of assay [12]: qHTS of pediatric cancer cell lines to identify multiple opportunities for drug repurposing: Primary screen for DAOY cells (AID 1347090). Further: nearly all actives have a fitted effect of over 55% in size. Further: potency means the concentration at half of the fitted maximal effect. The method, boiled down:
as §3

In the case of `C[C@@H](N)c1ccc(C(=O)Nc2ccnc3[nH]ccc23)cc1`, the Potency result in assay [1], in [2] and in assay [3] was “inactive” in each case. Further, the figures for the Potency in [4], in assay [5] and in assay [6] were 9.35 µM (active), 14.8 µM (active) and 21.5 µM (active), respectively.

In the case of `Oc1ccc(C=Cc2cc(O)cc(O)c2)cc1`, the Potency entry in [1], in assay [2], in assay [3] and in assay [9] was “inactive” each time. Also, the Potency in [7] is 18.7 µM (active); in assay [8] it was 21.7 µM (active); in assay [5], 29.6 µM (active).

For the compound `COc1cc2c(cc1OC)CC(=O)N(CCCN(C)C[C@H]1Cc3cc(OC)c(OC)cc31)CC2`, the Potency entry in [1], in assay [2], in assay [3], in assay [9] and in [5] was “inactive” each time. Besides, in assay [10], the Potency is 14.8 µM (active).

Consider `COc1ccc(CCC(=O)Nc2nc3ccc(Cl)cc3s2)cc1OC`, for which the Potency result in [1], in [2], in [3], in [7], in [11] and in [9] was “inactive” throughout. Also, the values for the Potency in [4] and in assay [6] were 18.7 µM (active) and 9.61 µM (active), respectively.

Regarding `C[C@@H]1C[C@H]2[C@@H]3CCC4=CC(=O)C=C[C@]4(C)[C@@]3(F)[C@@H](O)C[C@]2(C)[C@@]1(O)C(=O)CO`, the Potency result in assay [1], in assay [2], in assay [3], in [7], in [8] and in assay [11] was “inactive” in each case. In addition, the Potency entry in assay [9] and in assay [5] was “inactive” each time. In addition, the Potency in assay [10] is 0.001 µM (active).

On to `CCCCOCCOc1nc(-c2ccc(C(=O)O)c(F)c2)sc1C`, for which the Potency entry in assay [1], in assay [2], in assay [3], in assay [7], in assay [4] and in assay [11] was “inactive” each time. Besides, the Potency entry in assay [9] and in [5] was “inactive” each time. In addition, the Potency in assay [6] is 6.81 µM (active).

In the case of `OC1CCC(Nc2ncc3nc(Nc4c(F)cc(F)cc4F)n([C@@H]4CCOC4)c3n2)CC1` (some centres undefined), the Potency result in assay [1], in [2], in assay [3] and in assay [6] was “inactive” in each case. Further, the Potency in [7] was 9.35 µM (active); in assay [4], 9.35 µM (active); in assay [11], 5.26 µM (active).

Take `Cc1ccccc1-n1c(Cn2nc(-c3cccc(O)c3)c3c(N)ncnc32)nc2cccc(C)c2c1=O`: the Potency result in assay [1] and in assay [2] was “inactive” each time. Further, the Potency in assay [12] is 1.18 µM (active); in assay [7], 0.0166 µM (active); in assay [4], 0.0047 µM (active); in assay [10], 0.0418 µM (active); in assay [8], 0.0544 µM (active); in [11], 0.0743 µM (active). For the same compound, in assay [5], the Potency is 0.059 µM (active).

Consider `OCCn1cc(-c2ccc3c(c2)CCC3=NO)c(-c2ccncc2)n1`, for which the Potency result in assay [1], in assay [2], in [3], in [7], in assay [11] and in [9] was “inactive” each time. In addition, the Potency in assay [6] is 19.2 µM (active).

Take `COc1cc(C=CC(=O)O)ccc1O`: the Potency result in assay [1], in assay [2], in assay [7], in assay [4], in assay [8] and in assay [11] was “inactive” each time. The Potency result in assay [9], in [5] and in assay [6] was “inactive” in each case. The Potency in assay [10] is 20.9 µM (active).

With `N#CC(=C1Nc2ccccc2S1)c1ccnc(OCc2ccc(CN3CCOCC3)cc2)n1`, the Potency result in assay [1] and in assay [2] was “inactive” throughout. In addition, the Potency was 0.0093 µM (active) in assay [12]; 3.32 µM (active) in assay [7]; 0.0235 µM (active) in assay [4]; 0.306 µM (active) in assay [8]; 0.526 µM (active) in assay [11]; 0.0148 µM (active) in [5]. In addition, in assay [6], the Potency is 0.482 µM (active).

In the case of `CC(C)CNc1ccnc(NCc2csc(-c3ccccc3)n2)n1`, the Potency in assay [1] was 18.7 µM (active) and 10.3 µM (active); in [2] it was 26.4 µM (active); in [12], 18.7 µM (active); in [4] it was 11.8 µM (active); in assay [10], 10.5 µM (active); in assay [8], 24.3 µM (active).

As to `CCCCN(CCCC)CC(O)c1cc(Cl)cc2c1-c1ccc(Cl)cc1C2=Cc1ccc(Cl)cc1` (centres undefined), the Potency entry in assay [1], in [2], in assay [12], in [4], in [8] and in assay [11] was “inactive” each time. For the same compound, the Potency entry in assay [9], in assay [5] and in assay [6] was “inactive” in each case.

With `COc1c(C)c2c(c(O)c1CC=C(C)CCC(=O)OCCN1CCOCC1)C(=O)OC2`, the Potency is 7.43 µM (active) in assay [1]; 0.526 µM (active) in assay [2]; 1.18 µM (active) in [10]; 1.53 µM (active) in assay [8]; 0.59 µM (active) in assay [11]. The Potency result in assay [7] and in [5] was “inactive” throughout.

With `CC(NCCc1ccc(O)cc1)C(O)c1ccc(O)cc1` (centres undefined), the Potency entry in assay [1], in assay [2], in [12], in [4], in [10] and in assay [8] was “inactive” each time. Also, the Potency result in [11], in [9], in [5] and in assay [6] was “inactive” throughout.

On to `CCOC(=O)[C@H]1O[C@H]1C(=O)N[C@@H](CC(C)C)C(=O)NCCC(C)C`, for which the Potency result in [1], in assay [2], in assay [12], in [7], in assay [8] and in assay [11] was “inactive” throughout. Moreover, the Potency entry in assay [9] and in assay [6] was “inactive” in each case. In assay [4], the Potency was 18.7 µM (active).

In the case of `Cc1ccc(C2=Nc3ccc(Cl)cc3OC2)cc1`, the Potency entry in [1], in assay [2] and in assay [9] was “inactive” in each case. Also, the Potency in [7] was 23.5 µM (active); in assay [4] it was 18.7 µM (active); in assay [6], 2.15 µM (active).

With `CN(C)CCOc1cc(-c2cn[nH]c2)ccc1NC(=O)C1COc2ccccc2O1` (centres undefined), the Potency result in assay [1], in [3], in assay [12], in assay [7], in [8] and in [11] was “inactive” in each case. For the same compound, the Potency result in assay [9] was “inactive”. In addition, the Potency in assay [4] is 18.7 µM (active); in assay [10], 8.33 µM (active); in [6], 10.8 µM (active).

The record behind these values is PubChem BioAssay (NCATS).
